# Screening results deposited in PubChem by National Center for Advancing Translational Sciences (NCATS).
# Only some compounds are listed: those with a hit (about 3.5% of all), similar ones and a draw of the others.
# JMJD2E inh: JMJD2E (human) inhibition. Potency, µM (series often up to 57.1 µM), inactives show at the top dose activity change, negative = inhibition, usual class: inhibitors. hit rate 1.6% among 230,000. B2RXH2. JMJD2E catalytic domain, FDH-coupled NADH fluorescence (FDH is formaldehyde dehydrogenase). AID 2147; active = well fitted inhibition curve with a large enough effect, not every such curve was filed as active; inconclusive = small, poorly fitted or top-dose-only effect, or another doubt; inactive = no such curve, though single readings can be large or run the other way;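 note: 0% = wells with enzyme and -100% = buffer wells without enzyme; nearly all actives have a fitted effect of over 50% in size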
# Target sequence (B2RXH2 1-337 limits assumed): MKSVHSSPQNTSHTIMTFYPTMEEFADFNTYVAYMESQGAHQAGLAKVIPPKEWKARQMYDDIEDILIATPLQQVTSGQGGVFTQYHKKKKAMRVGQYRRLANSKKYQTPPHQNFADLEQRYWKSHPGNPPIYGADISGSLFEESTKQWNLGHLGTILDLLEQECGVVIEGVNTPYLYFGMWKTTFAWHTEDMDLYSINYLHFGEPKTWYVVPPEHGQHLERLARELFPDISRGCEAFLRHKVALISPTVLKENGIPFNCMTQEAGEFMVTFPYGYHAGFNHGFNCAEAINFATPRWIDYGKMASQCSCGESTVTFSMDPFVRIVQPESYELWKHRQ
# TR SRC2 fluor cs: counter-screen for TRb-SRC2 inhibitors: fluorescence interference; Potency, µM (doses to about 106 µM), without a hit: at the top dose fluorescence change, negative = quenching; hit rate 0.29% among 280,000; TRb/SRC2 Texas Red total fluorescence interference; active = well fitted curve in either direction with a large enough effect; inconclusive = small, poorly fitted or top-dose-only effect
#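 Human TRb ligand-binding domain at 0.6 uM with 20 nM Texas Red SRC2 peptide in Tris buffer containing 1 uM T3 and 5% DMSO, incubated with compound 5 h at ambient temperature. Total fluorescence (555/632 nm) calculated as parallel + 2 × perpendicular.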
# Tau fibril ThT: blocks human tau fibril formation measured by thioflavin T; P10636; recombinant tau K18 P301L, heparin-induced fibrillization, ThT fluorescence; Potency, µM (top dose mostly 57.4 µM), without a hit: at the highest dose activity, negative = inhibition, actives largely listed as inhibitors; hit rate 2.1% among 270,000; note: nearly all actives have a fitted effect of over 55% in size
# Target sequence (P10636 561-689 P618L limits assumed): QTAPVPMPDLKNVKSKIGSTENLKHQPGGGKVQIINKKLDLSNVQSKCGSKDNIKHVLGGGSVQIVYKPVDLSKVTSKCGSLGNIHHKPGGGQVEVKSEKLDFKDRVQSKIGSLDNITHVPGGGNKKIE
#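 In this qHTS, human K18 P301L tau is incubated with compound and heparin for 6 hr at 37 C, and Thioflavin T fluorescence then reports fibril load.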
# Tau fibril FP: inhibitors of human tau fibril formation | P10636 | K18 P301L tau heparin fibrillization, Alexa594 FP, 6 h | Potency, µM (doses to about 57.7 µM), for the others: at the highest dose activity, negative = inhibition, usual class: inhibitors | hit rate 0.39% among 280,000; note: nearly all actives have a fitted effect of over 55% in size
#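 Quantitative HTS format: compounds meet 15 uM recombinant K18 P301L tau and Alexa 594-tau tracer in 100 mM sodium acetate pH 7; 20 uM heparin triggers fibrillization at 37 C over 6 hr; FP gives the signal.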
# Tau fluor counter: counter-screen for tau fibril formation inhibitors. tau K18 P301L Alexa594 fluorescence, heparin fibrillization. Potency, µM (top dose mostly 57.7 µM), without a hit: at the top dose activity change, negative = decrease. hit rate 0.93% among 280,000; note: nearly all actives have a fitted effect of over 55% in size
#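 Human tau K18 P301L (15 uM unlabeled, 0.24 uM Alexa 594-labeled) in 100 mM sodium acetate pH 7 with 20 uM heparin, 6 hr at 37 C. ThT 30 uM added, 1 hr ambient; Alexa 594 FP and total fluorescence read at 555/632 nm.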
# TRb-SRC2 inh: disrupts binding of human TR beta to SRC2; hit rate 0.065% among 280,000; TRbeta-SRC2 peptide binding, fluorescence polarization; receptor liganded with 1 µM T3; AID 1469; Potency, µM (highest dose often 106 µM), for inactives: top-dose activity change, negative = inhibition, actives largely listed as inhibitors;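 note: plate controls were bound peptide for no effect and peptide without receptor for full effect; nearly all actives have a fitted effect of over 50% in size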
#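 Human TRb ligand-binding domain (0.6 uM) is mixed with 20 nM Texas Red SRC2 peptide and 1 uM T3; after compound addition and 5 hr at ambient temperature, polarization is measured and normalized to unbound and bound controls.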
# * marks the source's active call; other numbers are inactive results; ? = inconclusive; . = no result shown; ! = a repeat was not active; [ ] = dose if it differs, or a comment. Unless noted, calls come from the whole dose curve; as a rule, active = well fitted curve in the direction sought with a large enough effect; inconclusive = small, poorly fitted or top-dose-only effect, or another doubt; inactive = no such curve, though single readings can be large; an effect the other way counts as inactive or inconclusive. Unless noted, % is set by controls: 0 for no effect and ±100 for the full control effect; potency is the fitted concentration of half-maximal effect.
SMILES,JMJD2E inh,TR SRC2 fluor cs,Tau fibril ThT,Tau fibril FP,Tau fluor counter,TRb-SRC2 inh
CCCN(Cc1ccco1)S(=O)(=O)c1ccc(OC)c(OC)c1,-3%,2%,-4%,-8%,-16%,-2%
Nc1nc(-c2ccccc2)c(N=Nc2cccnc2)s1,0%,-6%,2.8µM*,4%,?,-11%
O=C(Nc1ccc(Cl)cc1)Nc1ccc2c(c1)N1CCN=C1S2,1%,0%,-15%,-11%,14µM*[quencher],5%
CC1=C(/C=C/C(C)=C/C=C/C(C)=C/C(=O)Nc2ccc(O)cc2)C(C)(C)CCC1,20µM*!,-2%,16µM*,14%,11µM*[quencher],1%
Cc1[nH]n(-c2ccccc2)c(=S)c1C=Nc1cccc([N+](=O)[O-])c1,5.6µM*,0%,22µM*,?,-23%,3%
Cc1ccc(NC2=C(NC(=O)c3ccccc3)C(=O)c3ccccc3C2=O)cc1Cl,-24%,-3%,16µM*,?,?,0%
CCCN(CCC)CC(O)Cn1cc(/C=C/C(=O)c2ccc(Br)cc2)c2ccccc21 (configuration not stated),.,-2%,?,?,?,-2%
C[C@H](NC(=O)OCc1ccccc1)c1nnc([C@H](C)NC(=O)OCc2ccccc2)o1,-2%,1%,-2%,0%,-4%,-5%
C=CCn1c(C)cc(-c2csc(NC)n2)c1C,-24%,6%,5%,4%,5%,-3%
Nc1ccccc1C(=O)NNc1c2ccccc2nc2ccccc12,-29%,-5%,5.6µM*,3%,13µM*[quencher],0%
O=C(c1cccs1)[C@@H]1[C@@H]2C(=O)N(Cc3ccc4c(c3)OCO4)C(=O)[C@@H]2C2c3ccccc3C=CN21 (some centres not stated),-14%,3%,22µM*,?,?,9%
c1ccc(-n2c(SCC3CCCCO3)nnc2-c2cnccn2)cc1 (configuration not stated),-10%,3%,1%,-3%,-7%,-24%
CCc1ccc(CNC(=O)c2ccc(CSc3nc4ccncc4n3Cc3ccccc3)cc2)cc1,.,-7%,-8%,-6%,?,1%
CCCN(CCC)CC(O)Cn1cc(/C=C/C(=O)c2ccc(C)cc2)c2ccccc21 (configuration not stated),.,-5%,18µM*,-12%,?,13%
Nc1ccccc1Nc1cc(-c2ccccc2)[nH]n1,20µM*,0%,14µM*,8%,?,8%
CCCn1nnc(NC(=S)NC(=O)C(C)(C)C)n1,1%,-4%[53 µM],-8%,-8%,2%,3%[53 µM]
CC(=O)c1ccc(N2CCN(C(=O)c3nn(Cc4ccccc4)c(=O)c4ccccc34)CC2)cc1,?,-3%,?,3%,-16%,-2%
N#C/C(=C/c1ccc(-c2ccccc2[N+](=O)[O-])o1)C(N)=O,7%,1%,-5%,-6%,-5%,-5%
CC1CCN(S(=O)(=O)c2ccc(NC(=O)Cn3nnc(-c4ccccc4F)n3)cc2)CC1,-5%,-12%,3%,7.9µM*,?,30%
CC(C)(C)OC(=O)[C@H](Cc1ccccc1)NC(=O)c1[nH]cnc1C(=O)Nc1cccc(Cl)c1,?,-3%,16%,22µM*,?,3%
c1ccc(N/N=C(\Cc2nc3ccccc3[nH]2)c2ccccc2)cc1,?,-1%,?,1%,16µM*[quencher],-2%
COc1ccc(NC(=O)CN(Cc2ccccc2)S(=O)(=O)c2ccc(C)cc2)cc1Cl,.,6.3µM*[quencher],-1%,?,-26%,-11%
CCn1ncc(C2C(C(=O)Nc3ccc(C)cn3)=C(C)NC3=C2C(=O)CCC3)c1C (configuration not stated),4%,0%,3%,0%,0%,-3%
Cc1[nH]n(-c2ccccc2)c(=O)c1/C=N/N1C(=O)c2cccc3cccc(c23)C1=O,?,-2%,22µM*,-9%,?,0%
O=C(NCc1ccc(Cl)cc1)c1ccc(NC(=O)N2CC3CCCN3c3ccccc32)cc1 (configuration not stated),.,0%,-12%,13%,?,-2%
SMILES,JMJD2E inh,TR SRC2 fluor cs,Tau fibril ThT,Tau fibril FP,Tau fluor counter,TRb-SRC2 inh
N#CC1=C(N)C(C#N)(C#N)[C@H](c2cccnc2)[C@H]2CN(C(=O)OCc3ccccc3)CC=C12,?,4%,16µM*,?,-16%,-3%
C/C(=N/NC(=O)C1CCCCC1)c1ccc([N+](=O)[O-])cc1,-2%,-2%,0%,-2%,-3%,1%
O=C(NN1C(=O)C2C(C1=O)C1C=CC2C12CC2)c1ccncc1 (configuration not stated),?,-9%,10µM*,?,?,3%
Cc1sc2ccccc2[n+]1CC(=O)O,-17%,1%,28µM*,32µM*,-16%,11%
COc1cc(/C=C2\SC(=S)N(NS(=O)(=O)c3ccc(C)cc3)C2=O)ccc1O,-1%,7%,10µM*,6%,-16%,8%
Oc1ccccc1CNc1ccc2c(c1)OCCO2,-2%,-3%,?,-3%,?,-7%
COC(=O)c1nn(-c2ccc(OC)cc2)c(=O)cc1NN,-19%,-3%,14µM*,?,-14%,?
CCC(=Cc1ccc(CC)cn1)CC,?,-3%,3%,1%,0%,-8%
Cc1ccc(CC(=O)Nc2ccc(F)c([N+](=O)[O-])c2)cc1C,-15%,-1%,-8%,7%,-29%,-7%
N#Cc1cnn(CC2CCCCC2)c1N,-11%,-1%,12%,7%,14%,5%
CCSS(=O)(=O)c1cccc2cccnc12,3.2µM*,0%,?,?,10%,2%
Nc1n[nH]c(N)c1N=Nc1ccccc1,5%,-2%,?,5%,-26%,3%
CCc1nnc(N/N=C/c2ccccc2Cl)n1N,-4%,-2%,?,-15%,-18%,-14%
S=c1[nH]nc(-c2cc(-c3ccccc3)n[nH]2)n1/N=C/c1ccccc1,-5%,-7%,?,10%,?,23%
CCc1ccc(-n2c(C)cc(/C=N/NC(=O)OC)c2C)cc1,10µM*,0%,?,-4%,-26%,-4%
COc1ccc(C(=O)CCC(=O)N2CCN(c3ccc(N4CCOCC4)nn3)CC2)cc1,?,-1%,?,-9%,-13%,12%
Cc1ccccc1Oc1cc(NC(=O)CCCn2nc(C)c([N+](=O)[O-])c2C)cc([N+](=O)[O-])c1,6%,2%,2%,15%,?,2%
Cc1ccc(N2CC(O)(c3cccs3)[N+]3=C2CCCC3)cc1 (configuration not stated),10%,-4%,8%,4%,7%,-1%
